Reference: ChEMBL document CHEMBL4513216, “Probing the Open Global Health Chemical Diversity Library for Multistage-Active Starting Points for Next-Generation Antimalarials” (ACS Infect Dis, 2020)
Out of some 69,000 compounds screened, about 8,600 (12%) showed an effect of 50% or more. The full list was thinned out, with strong results kept by preference.

System: Plasmodium berghei
Assay: Screen against P. berghei liver stage (PbLuc), transformed with Luciferase, at 10uM
Type: functional, HepG2
Conditions: tested at 10 uM

SMILES | INHIBITION [%]
CC1N(c2cnn(C)c2)C(=O)COC12CCN(CC1CC1)CC2 (stereo not given) | -5.25
O=C(c1cc2c(s1)CCOC2)N1CCCCC1Cn1cccn1 (stereo not given) | -5.07
Cc1nc(-c2cc(C(=O)N3CCN(C)CC3)c3ccccn23)cn1C | 52.3
COc1cc2nc(C)n(CC(=O)NCCO)c(=O)c2cc1OC | 4.82
c1cnc(N2C[C@@H]3COC[C@]3(COCC3CCCC3)C2)nc1 | 15.4
Cc1nc(CN2CCO[C@@H]3CN(C(=O)NC(C)C)CC[C@@H]3C2)cs1 | 36.4
Cc1nc(C)n(CC2CCCCN2CC(=O)Nc2cc(C)on2)n1 (stereo not given) | 15.5
COC(=O)c1cccc(C(=O)N2CCCC(n3cncn3)C2)c1 (stereo not given) | 15.5
c1ccc2oc(CCCN3CCCC3c3noc(C4CC4)n3)nc2c1 (stereo not given) | 9.54
Cc1ncsc1CN1CCN(C2CCOCC2)CC(C(N)=O)C1 (stereo not given) | 25.6
Cc1nnc(CN(C)CC(=O)NCCc2ccc(F)cc2)n1C | -9.39
CS(=O)(=O)CCC(=O)Nc1cnn(-c2ccccc2Cl)c1 | 43.7
COc1c(C)cnc(CN2CCC(N(C)C(=O)C3CC3)CC2)c1C | -2.19
Cc1ccc(=O)n(Cc2csc(N(C)C3CC3)n2)n1 | -40.6
O=C1COc2ccc(C(=O)N3CCCC(n4ccnc4)C3)cc2N1 (stereo not given) | -12.2
CC(C(=O)N1CCN(c2ccccc2)CC1)n1cc(Br)cn1 (stereo not given) | -35.4
CN(Cc1ccccc1)CC(C)(C)NC(=O)c1cnccn1 | 64.5
O=C(c1ccc(F)cc1F)N(CC(F)(F)F)C1CCOCC1 | 3.04
O=C(CO)N1CC[C@@H](N2CCN(c3ccccc3F)CC2)[C@H](O)C1 | 52.6
C=Cc1ccc(CN2CCCC3(CNC(=O)c4ccccc4O3)C2)cc1 (stereo not given) | 29.2
Cc1ccc(CN2CC3(CCN(C(=O)c4cscn4)C3)C2)o1 | 54.7
Cc1ncsc1CNc1cc(N2CCCC2CO)ncn1 (stereo not given) | 27.4
CN(Cc1ccccc1)CC(C)(C)NC(=O)c1ccon1 | 38.7
Cc1nonc1CN(C)Cc1cnn(-c2ccc(F)cc2)c1 | -23.4

SMILES | INHIBITION [%]
CC(CNC(=O)c1c[nH]nn1)Oc1ccc(Cl)cc1 (stereo not given) | 51.6
NC(=O)CSc1ccccc1NCc1nc(Cc2ccccc2)no1 | -75.4
Cc1cccc(CN2C(=O)CO[C@@H]3CN(CCO)C[C@H]32)c1 | -9.76
CCn1cc(C(=O)N2CCOCC2)cn1 | -60.9
CC(C)c1ncc2c(n1)CN(CCCc1nc3ccccc3o1)CC2 | 40.9
CCOC(=O)N(C)C1CCN(Cc2cnc3ccccn23)CC1 | 8.12
CC(C)[C@@H]1CN(c2ncc(F)cn2)C[C@H]1NS(=O)(=O)N(C)C | 41.7
O=S(=O)(c1cc(F)cc(F)c1)N1CCC(Oc2ccc(Cl)cn2)CC1 | 35.8
Cn1ccc(C(=O)NCc2cccc(N3CCCCC3=O)c2)cc1=O | 45.9
COc1c(C2CCCN2C(=O)c2sc(C)nc2C)c(C)nn1C (stereo not given) | 8.64
COc1ccc(C)cc1C(C)NC(=O)CCn1cncn1 (stereo not given) | 19.2
CCn1ccc(NC(=O)CN2C(=O)CC(C)(C)c3ccccc32)n1 | -34.9
COc1ccc(OCc2cc(C(=O)N3C[C@@H](C)O[C@@H](C)C3)n[nH]2)c(Cl)c1 | 44.2
CCC[C@H]1CN(c2nccc(OC)n2)C[C@@H]1NS(=O)(=O)N(C)C | 56.6
Cn1c(=O)[nH]c(=O)n2c(CC(=O)NCc3ccccc3)cnc12 | 19.3
CCc1nc(CN(C)C2CCN(CC(F)(F)F)C2)no1 (stereo not given) | 4.71
CS(=O)(=O)N1CCc2c(cccc2NC(=O)Nc2ccccn2)C1 | 19.2
Cn1ccnc1-c1cn(CCc2nnc(N)s2)nn1 | 40.2
Cc1ccoc1C(=O)NCC(c1ccccc1Cl)N1CCOCC1 (stereo not given) | 30.5
CC(C)Sc1ncccc1C(=O)NCc1cccc(N(C)C)c1 | 19.6
CC(C)CC(=O)N1CC(=O)c2sc(Nc3ccc(C#N)cc3)nc2C1 | 79.7
COC[C@H]1CC[C@H]2[C@H](CCN2S(=O)(=O)c2ccccc2)O1 | 4.68
Cc1nc[nH]c1C(=O)N1CCC2(CN(C)C(=O)O2)C1 (stereo not given) | -11.2
CCc1c(C(=O)N2CCN(c3cnccn3)CC2)cnn1C(C)(C)C | -0.219

SMILES | INHIBITION [%]
O=C(NCC(CO)Cc1cccc(OC(F)(F)F)c1)c1cnccn1 (stereo not given) | 30.8
CCC(C(=O)Nc1ccc2c(C)n[nH]c2c1)N1CCCC1=O (stereo not given) | 53.6
Fc1ccc(F)c(CN2CCC(c3n[nH]c4ncccc34)CC2)c1 | -10.5
O=C1NCCCCC1Sc1ccccc1F (stereo not given) | 13.6
CCc1ccc(C(=O)NC[C@H]2CCCN2C(=O)c2ccc(CC)o2)o1 | -3.68
OCC(CO)Nc1nc(C(F)F)nc2ccccc12 | 51.9
CN(Cc1ccco1)C[C@H]1OC[C@@H]2CCN(Cc3cccnc3)C[C@@H]21 | 41.4
CNS(=O)(=O)c1ccc(CNC(=O)C2CCCO2)cc1 (stereo not given) | 54.3
CCNc1ncc(CN2CCOC(Cc3cccc(OC)c3)C2)cn1 (stereo not given) | 15.2
COc1ccc(S(=O)(=O)C2CCN(C(=O)c3cc(C)cs3)CC2)cc1 | 65.2
O=C(CCn1ccccc1=O)Nc1ccc(C(=O)O)cc1 | 12.7
O=C(c1ccncc1)N1CCC(Cc2cnc3[nH]ccc3c2)CC1 | 33.7
CC(C)CNC(=O)[C@H]1CCS(=O)(=O)[C@@H]2CN(CC(C)C)C[C@H]12 | 23.3
COCCN1CCC(CN(C)c2nc3c(s2)c(C)nn3C)CC1 | 64.4
O=C(CCc1ccsc1)N1CCC(Nc2cccnn2)CC1 | 25.1
Cc1ccc(C(=O)N2CCC3(CC2)CC(c2ccccc2)C(=O)N3)cn1 (stereo not given) | 30.5
c1csc(CN2CC[C@H]3O[C@@H](COCC4CC4)CC[C@H]32)c1 | 73
O=C(C1CCC1)N1C[C@@H]2CN(Cc3ccncc3)C(=O)[C@@H]2C1 | 50.3
C=Cn1ncc(CN2CCc3nc(-c4ccncc4)nc(O)c3C2)c1C | 17.1
Cc1ncccc1CNCC1CCCN1c1cccnn1 (stereo not given) | 7.67
O=C1CC[C@@H]2[C@@H](CCN2C(=O)c2ccsc2)N1CC1CC1 | 47.8
CCNC(=O)[C@@H]1C[C@@H](N)CN1C(=O)C1(c2ccc(OC)cc2)CCCC1 | 9.55
